Test systems include BT-549 breast; MDA-MB-435 melanoma; SW-620 colon; MCF7 breast; KM12 colon; HCC-2998 colon; HCT-116 colon.
Holding throughout (test): NCI-60 one-dose screen, 48 h (100 = growth as untreated, 0 = no growth, -100 = all killed)
Conditions in all cases: 10 µM unless noted

The panel holds about 83,000 compounds, 20% with a hit somewhere; the sample as a whole holds those more often.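 Interpretation: 100, growth as untreated; towards 0, rising growth inhibition; 0, no net growth; 0 to -100, cell death. Compounds scoring below 10 were considered active.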 A number with no mark means an inactive call. Active and inactive are the calls of the source.

On to `Clc1ccc2c(NCCCN3CCOCC3)c3oc4ccc(Cl)cc4c3nc2c1`, for which the growth with BT-549 breast is 81.3%; in the test on MDA-MB-435 melanoma, 69.6%; with SW-620 colon it was 27.5%; in the test with MCF7 breast, 22.2%; in the test with KM12 colon it was 48.4%.
In the case of `O=C(c1ccc(O)cc1)C1[C@H](c2ccc(Cl)cc2)[C@@H](c2ccccc2)NC12C(=O)Nc1ccc(Cl)cc12` (stereo partly drawn), the growth is 77.3% in the test with BT-549 breast; 39.6% in the test on MDA-MB-435 melanoma; 40.5% in the test with SW-620 colon; 9.87% (active) in the test on MCF7 breast; 18% with HCC-2998 colon; 24.4% with KM12 colon.
In the case of `O=C(CCCN1C(=O)/C(=C/c2ccccc2F)SC1=S)N1CCOCC1`, the growth was 114% in the test with BT-549 breast; 82.7% in the test with MDA-MB-435 melanoma; 95.2% with SW-620 colon; 56.9% in the test on MCF7 breast; 119% in the test on HCC-2998 colon; 85.4% in the test with KM12 colon.
As to `Fc1ccc(-c2cc3nc(C(Cl)Cl)nc(-c4ccc(Cl)cc4)n3n2)cc1`, the growth in the test on BT-549 breast was 72.4%; with MDA-MB-435 melanoma it was 25.8%; in the test with SW-620 colon it was -13.1% (active); in the test with MCF7 breast, 16.5%; in the test with KM12 colon, -17.1% (active).
For `O=c1[nH]c2ccccc2cc1CSc1ccccc1Nc1nccc(-c2ccc(C(F)(F)F)cc2)n1`, the growth in the test on BT-549 breast is 112%; in the test on MDA-MB-435 melanoma, 74.6%; in the test on SW-620 colon, 68.1%; in the test with HCT-116 colon, 43.4%; in the test on HCC-2998 colon, 90.4%; in the test with KM12 colon, 79.3%.
As for `O=C(CCN1C(=O)/C(=C/c2ccccc2)SC1=S)N1CCOCC1`, the growth was 104% in the test with BT-549 breast; 81.9% in the test on MDA-MB-435 melanoma; 79% in the test on SW-620 colon; 89.6% with HCT-116 colon; 112% in the test on HCC-2998 colon; 84.3% in the test on KM12 colon.
For `CC1=C(C)C(=O)C(Nc2cccc(C(F)(F)F)c2)=C(Cl)C1=O`, the growth was 121% in the test with BT-549 breast; 98.5% in the test with MDA-MB-435 melanoma; 17.1% in the test with SW-620 colon; 33.9% in the test on HCT-116 colon; 67.2% in the test on KM12 colon.
`CCCCN1C(=O)/C(=c2\sc3n(c2=O)C2C(NN=3)N(CC)C(=O)N2CC)c2cc(Cl)ccc21` (stereo not drawn): the growth in the test on BT-549 breast is 85%; with MDA-MB-435 melanoma, 6.07% (active); in the test on SW-620 colon, 58.2%; with MCF7 breast it was 27.5%; in the test with HCC-2998 colon, 101%; in the test on KM12 colon it was 55.8%.
Regarding `CC(=O)Nc1cc(F)cc(-c2ccc3[nH]cc(-c4ccccc4)c3n2)c1`, the growth is 73.1% in the test on BT-549 breast; 9.43% (active) with MDA-MB-435 melanoma; -56.2% (active) in the test with SW-620 colon; 11.9% in the test with HCT-116 colon; -19% (active) in the test with HCC-2998 colon; -41% (active) in the test on KM12 colon.
With `O=C(N/N=C/c1ccc(Cl)s1)c1[nH]c2ccc(Br)cc2c1-c1ccccc1`, the growth was -18.1% (active) in the test on BT-549 breast; -8.88% (active) in the test on MDA-MB-435 melanoma; 25% in the test on SW-620 colon; 7.95% (active) in the test with MCF7 breast; 19.9% in the test on HCC-2998 colon; 10.5% in the test on KM12 colon.
In the case of `COc1ccc(NC(=O)c2sc3nc(-c4cnccn4)cc(-c4cccs4)c3c2N)cc1`, the growth with BT-549 breast is 42.4%; in the test with MDA-MB-435 melanoma, 71.5%; in the test on SW-620 colon, 65.2%; in the test with HCT-116 colon it was 61.9%; with HCC-2998 colon, 67.5%; with KM12 colon, 61%.
`CC(=O)Oc1ccccc1C(=O)Nc1cc(C(C)C)ccc1C`: the growth in the test on BT-549 breast is 37.5%; in the test on MDA-MB-435 melanoma, 11.1%; in the test on SW-620 colon, 23.8%; in the test with HCT-116 colon, 11.3%; in the test on HCC-2998 colon it was 20.5%; in the test on KM12 colon it was 11.1%.
As for `Cc1ccc(CNS(=O)(=O)/N=C2\NC(=O)NC2=C(Cl)Cl)cc1`, the growth is -8.68% (active) with BT-549 breast; 47.7% in the test with MDA-MB-435 melanoma; 32.4% in the test on SW-620 colon; 17.2% in the test on MCF7 breast; 24% with KM12 colon.
On the same counts, the results for `Cc1ccc(C(=O)Nc2cccc(C(F)(F)F)c2)cc1Nc1nc(-c2cnccn2)nc2c1cnn2C` are 143%, 35.9%, 58.4%, 73.2% and 56.6%.
Consider `COC1CCN(Cc2ccc3c(NNC(=O)c4cnccn4)nc4cc(F)ccc4n23)C1` (stereo not drawn), for which the growth with BT-549 breast was 51.7%; in the test on MDA-MB-435 melanoma, 37.2%; in the test with SW-620 colon, 24%; in the test on HCT-116 colon it was 4.53% (active); in the test on HCC-2998 colon, 59.9%; with KM12 colon it was 22.6%.
As to `NS(=O)(=O)c1ccc(Nc2nc(Nc3ccccc3)nc(-n3nc(-c4ccccc4)cc3-c3ccccc3)n2)cc1`, the growth in the test with BT-549 breast was 52.7%; with MDA-MB-435 melanoma, 26.9%; in the test on SW-620 colon, 38.2%; with HCT-116 colon it was 10.5%; in the test with HCC-2998 colon, 43.1%; in the test on KM12 colon, 9.22% (active).
Turning to `Cc1nc2cnc(N)c(C#Cc3cncc(C(=O)Nc4ccc(Cl)c(C(F)(F)F)c4)c3)c2nc1C`, the growth in the test with BT-549 breast was 86.7%; in the test on MDA-MB-435 melanoma it was 41%; in the test on SW-620 colon it was -18.9% (active); in the test on HCT-116 colon it was 15.4%; in the test with HCC-2998 colon, 60.4%; in the test on KM12 colon, 3.01% (active).
On to `O=C1/C(=C/C2=Cc3ccccc3OC2)SC(=S)N1c1ccc(F)cc1`, for which the growth is 100% in the test with BT-549 breast; 101% with MDA-MB-435 melanoma; 107% with SW-620 colon; 90.6% in the test on MCF7 breast; 97.5% in the test on KM12 colon.
Take `COc1ccc(-c2nn3c(-c4ccccc4F)nnc3s2)cc1`: the growth was 50.9% in the test with BT-549 breast; -4.46% (active) with MDA-MB-435 melanoma; 34.4% in the test with SW-620 colon; 42% with HCT-116 colon; 70% in the test on HCC-2998 colon; 31.8% with KM12 colon.

These data come from PubChem BioAssay (NCI).
